Screens as filed in PubChem.
This is a sample that favours compounds with a hit; in the whole collection about 12% have one here.
BAZ2B inh: qHTS Assay for Inhibitors of BAZ2B. Bromodomain adjacent to zinc finger domain protein 2B (Homo sapiens), Q9UIF8. AlphaScreen BAZ2B-H3K14Ac peptide displacement. Potency, µM (doses to about 114 µM), inactives show top-dose activity change, negative = inhibition, most hits filed as inhibitors. 360,000 compounds, 4.4% hits. AID 504333, 2011; also: % is scaled to controls: 0 for no effect and ±100 for the full control effect; nearly all actives have a fitted effect of over 60% in size
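In this displacement format the biotinylated H3(5-23) peptide acetylated at Lys14 serves as ligand at 50 nM, with BAZ2B at 50 nM in PBS pH 7.4 containing 0.01% Tween-20. Donor and acceptor beads are 10 ug/mL final.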
Sfp PPTase inh: qHTS Assay for Inhibitors of Bacillus subtilis Sfp phosphopantetheinyl transferase (PPTase) | Biochemical Sfp PPTase activity, qHTS | Potency, µM, for inactives: largest response in the series, negative = inhibition, usual class: inhibitors | 310,000 compounds, 3.5% hits | AID 1490, 2009;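 also: the enzyme is Sfp with the accession as filed and its product quenches rhodamine fluorescence; 0% = enzyme reaction without inhibitor and -100% = no enzyme wells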
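Buffer: 50 mM Hepes-Na pH 7.6, 10 mM MgCl2, 0.01% Nonidet P-40, 0.01% BSA. Enzyme 15 nM, pre-exposed to compound 15 min; substrates then added and fluorescence change tracked over 30 min.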
G9a inh: qHTS Assay for Inhibitors of Histone Lysine Methyltransferase G9a; G9a H3K9 monomethylation, AlphaScreen, 2 h; Potency, µM (top dose mostly 102 µM), for the others: top-dose activity, negative = inhibition, hits mostly inhibitors; 350,000 compounds, 8.8% hits; also: % is scaled to controls: 0 for no effect and ±100 for the full control effect; nearly all actives have a fitted effect of over 75% in size
Target sequence (Q96KQ7 913-1193 limits assumed): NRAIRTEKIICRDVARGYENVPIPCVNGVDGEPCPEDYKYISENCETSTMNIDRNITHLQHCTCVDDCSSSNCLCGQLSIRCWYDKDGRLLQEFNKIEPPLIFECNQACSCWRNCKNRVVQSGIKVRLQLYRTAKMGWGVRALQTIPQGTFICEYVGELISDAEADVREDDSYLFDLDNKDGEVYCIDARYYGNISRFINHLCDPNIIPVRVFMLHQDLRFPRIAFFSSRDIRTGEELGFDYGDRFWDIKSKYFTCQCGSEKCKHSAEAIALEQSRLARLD
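AlphaScreen detection with an anti-monomethyl H3K9 antibody quantified product after a 2 h room-temperature reaction containing 500 nM biotinylated H3K9 peptide, 20 µM SAM and 20 nM enzyme, which had been preincubated 15 min with compound.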
HP1b chromo inh: HTS for Inhibitors of HP1-beta Chromodomain Interactions with Methylated Histone Tails | AlphaScreen HP1-beta / biotin-H3K9me3 peptide binding | Potency, µM (highest dose often 114 µM), for inactives: at the top dose activity change, negative = inhibition, usual class: inhibitors | 390,000 compounds, 0.56% hits; also: nearly all actives have a fitted effect of over 70% in size
Target sequence (P83916 whole entry, looked up): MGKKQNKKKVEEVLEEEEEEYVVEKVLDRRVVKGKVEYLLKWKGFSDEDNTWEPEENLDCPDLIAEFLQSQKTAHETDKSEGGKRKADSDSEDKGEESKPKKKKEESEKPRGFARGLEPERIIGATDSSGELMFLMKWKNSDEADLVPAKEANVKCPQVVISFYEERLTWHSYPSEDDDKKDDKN
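Compound inhibition of the preformed complex between 50 nM HP1-beta and 50 nM biotinylated H3K9me3 peptide was read by AlphaScreen. Buffer was PBS pH 7.4 with 0.01% Tween-20. Incubations ran 30 min at room temperature, with 10 ug/mL donor/acceptor beads.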
JMJD2A Tudor: qHTS Assay for Inhibitors of JMJD2A-Tudor Domain; Lysine-specific demethylase 4A (Homo sapiens), O75164; AlphaScreen JMJD2A-Tudor / H3K4me3 peptide binding; Potency, µM (series often up to 114 µM), without a hit: at the highest dose activity change, negative = inhibition, actives largely listed as inhibitors; 390,000 compounds, 4.4% hits; also: % is scaled to controls: 0 for no effect and ±100 for the full control effect; nearly all actives have a fitted effect of over 50% in size
PLK1 PBD inh: qHTS for Inhibitors of PLK1-PDB (polo-like kinase 1 - polo-box domain): Primary Screen; 360,000 compounds, 2.8% hits; Serine/threonine-protein kinase PLK1 (Homo sapiens), P53350; Potency, µM, for the others: max response, negative = inhibition, most hits filed as inhibitors; Plk1 PBD binding of FITC phosphopeptide, fluorescence polarization; also: series mostly up to about 57 µM; % is scaled to controls: 0 for no effect and ±100 for the full control effect; nearly all actives have a fitted effect of over 65% in size
* = called active by the depositor; u = inconclusive; x = no result shown; [ ] = remark or other dose. Calls follow the shape of the dose curve; as a rule, active = well fitted curve in the direction sought with a large enough effect; inconclusive = small, poorly fitted or top-dose-only effect, or another doubt; inactive = no such curve, though single readings can be large; an effect the other way counts as inactive or inconclusive. Potency is read from the fitted curve at half-maximal effect.

SMILES	BAZ2B inh	Sfp PPTase inh	G9a inh	HP1b chromo inh	JMJD2A Tudor	PLK1 PBD inh
Brc1cccc(OCCCCn2cncn2)c1	50.1µM*	u	25.1µM*	u	25.1µM*	-11.0%
C/C(=N\NC(=O)c1ccc([N+](=O)[O-])cc1Cl)c1ccccc1	-11.4%	12.8%	-6.0%[0.501 µM]	14.6%	-23.8%	-3.9%
O=C(CN1CCN(S(=O)(=O)c2ccc(Cl)cc2)CC1)c1ccc(O)c(O)c1	u	56.2µM*	x	-17.8%[57 µM]	17.8µM*	-16.8%
CCOC(=O)C1CCCN(Cc2cccc(Oc3ccccc3)c2)C1 (stereo unspecified)	u	-14.9%	79.4µM*	u	3.16µM*	-3.3%
CCN(CC)C(=O)Cn1cc(S(=O)(=O)CC(=O)Nc2ccc(C(N)=O)cc2)c2ccccc21	-23.0%	5.1%	44.7µM*	37.3%	-19.9%	-15.4%
COc1ccc(CNc2ccc3c(c2)ncn3-c2ccccc2OC)cc1	39.8µM*	-15.1%	u	u	28.2µM*	-5.0%
COc1ccc(OC)c(NC(=O)C2CCN(Cc3cnn(-c4ccccc4)c3-n3cccc3)CC2)c1	u	8.3%	44.7µM*	u	50.1µM*	0.1%
O=C(COC(=O)c1c2ccccc2cc2ccccc12)NCC(F)(F)F	67.5%	18.9%	126.9%[59 µM]	159.1%	64.5%[57.1 µM]	-3.9%
CC1CC(C)CN(C(=O)CSC2=Nc3ccccc3C3=NC(Cc4c[nH]c5ccccc45)C(=O)N23)C1 (stereo unspecified)	-1.2%	-5.8%	u	105.1%	-3.2%	7.2%
Nc1nc(CSC(=S)N2CCN(c3ccccc3)CC2)nc(Nc2ccc(F)cc2)n1	u	11.0%	u	u	56.2µM*	-15.2%
COC(=O)c1cc(=O)n(CCc2ccc(OC)c(OC)c2)c(=Nc2ccc(F)c(Cl)c2)s1	u	u	25.1µM*	-6.4%	u	-8.8%
O=C(O)COc1ccc(/C=C2\SC(=Nc3ccccc3)N(c3ccccc3)C2=O)cc1	-19.1%	5.3%	-29.7%	13.8%	-25.9%	-4.4%
Cc1cccc(-c2nsc(SCC(=O)c3ccc(Cl)cc3)n2)c1	12.6%	-11.0%	-12.2%	80.8%	44.3%	16.8µM*
O=C(Cc1ccc(S(=O)(=O)N2CCOCC2)s1)Nc1cc(Cl)ccc1Cl	-38.8%	x	2.9%[12.7 µM]	-10.6%[57 µM]	-32.5%	-6.1%
CC(C)c1noc(-c2ccccc2OCC(=O)Nc2ccc([N+](=O)[O-])cc2)n1	-11.0%	x	u	31.4%	-14.9%	x
CC(C)(C)c1csc(NC(=O)c2ccccc2O)n1	-2.6%	1.0%	x	16.1%	-27.7%	-24.1%
COc1ccc(C=C2SC(=S)NC2=O)cc1	x	x	x	7.1%	-18.5%	-21.5%
N#C/C(=N\Nc1ccc(S(=O)(=O)N2CCc3ccccc32)cc1)C(N)=S	31.6µM*	u	15.8µM*	6.31µM*	u	26.7µM*
O=C(O)c1cccc(S(=O)(=O)Nc2ccccc2Oc2ccccc2)c1	x	x	x	x	x	-4.8%
CSc1ccc(CN2CCC(Cc3ccccc3)CC2)cc1	70.8µM*	-9.8%	7.08µM*	-10.1%	35.5µM*	-1.9%
CCOc1cc(/C=C(/C#N)C(=O)Nc2ccc(O)cc2)cc(Br)c1O	-37.5%	-10.2%	50.1µM*	-13.1%	-27.0%	38.0%
CO[C@]12CC(COC(=O)c3cncc(Br)c3)CN(C)[C@@H]1Cc1cn(C)c3cccc2c13 (stereo partly specified)	x	12.1%	-33.0%[2.33 µM]	x	x	x
CCn1c(C)cc(/C=C2/NC(=O)N(CC(=O)Nc3cccc(C)c3)C2=O)c1C	-38.7%	6.4%	44.7µM*	-12.9%	-28.6%	-8.4%
COc1ccc(C2=NN(C(C#N)c3ccc(OC)c(OC)c3)C(c3ccccc3)C2)cc1 (stereo unspecified)	58.4%	-17.5%	u	100.5%	7.1%	-4.9%
O=C1/C(=C/c2ccc(F)cc2)SC(=S)N1N1CCOCC1	-28.5%	-10.7%	34.9%[12.7 µM]	-20.8%	-23.0%	-8.4%
SMILES	BAZ2B inh	Sfp PPTase inh	G9a inh	HP1b chromo inh	JMJD2A Tudor	PLK1 PBD inh
COc1ccc(C2CC(=O)Oc3c(C(CCN4CCCC(C)C4)c4cc(OC)c(OC)c(OC)c4)c(OC)cc(OC)c32)cc1 (stereo unspecified)	x	-7.6%	x	17.3%	u	x
CN(CCC(=O)c1ccccc1)CCC(=O)c1ccccc1	4.8%	10.6%	31.6µM*	14.4%	-11.2%	26.7µM*
Cc1ccc(C(c2sc3nc(-c4ccco4)nn3c2O)N2CCN(Cc3ccccc3)CC2)cc1 (stereo unspecified)	u	x	u	18.7%	u	x
CCOC1=C/C(=C/c2c(N)n3nc(CC(=O)N4CCCCC4)sc3nc2=O)C=CC1=O	u	14.3%	50.1µM*	10.3%	u	u
CC1CC(C)CN(C(=O)c2nn(C)c3c2CSc2ccccc2-3)C1 (stereo unspecified)	2.2%	-8.0%	x	33.7%	1.4%	-3.9%
Cc1cc(C)c(OCCN(C)C)c(Cl)c1	50.1µM*	-17.7%	11.2µM*	u	3.55µM*	u
CCOC(=O)CNC(=O)CSc1nc(-c2cccc(C)c2)ns1	-0.2%	-39.2%	11.2µM*	-21.3%	-0.8%	10.6µM*
CN1CCN(C(=O)C(N)Cc2ccccc2)CC1 (stereo unspecified)	-15.4%	17.0%	-8.8%	26.3%	7.0%	0.5%
Cc1sc(NC(=O)CSc2nc(O)cc(=O)[nH]2)nc1-c1ccccc1	u	2.9%	u	11.3%[57 µM]	-21.4%	-17.1%
CCN(CC)C(=O)C1CCCN(Cc2cccc(Oc3ccccc3)c2)C1 (stereo unspecified)	-36.7%	-0.1%	28.2µM*	-0.2%	22.4µM*	1.2%
CCn1nc(-c2ccccc2)c(-c2ccccc2)c(C(=O)Nc2ccc(S(N)(=O)=O)cc2)c1=O	-16.8%	x	u	4.9%	-27.4%	x
O=C1NC(=O)/C(=C\c2ccc(N3CCOCC3)o2)N1	6.9%	17.8µM*	25.1µM*	14.9%	-7.0%	10.6%
O=C(CCCc1ccccc1)c1ccc2c(c1)OCCO2	221.6%	-17.4%	158.9%[59 µM]	373.3%	204.9%	2.0%
O=C(C=Cc1ccccc1)Nc1ccccc1	x	x	x	13.5%	-11.0%	-1.6%
Cc1c(Cl)cccc1NC(=S)C(=C([O-])c1ccc(Cl)s1)[n+]1ccccc1	x	x	x	u	50.1µM*	-16.4%
CCOC(=O)C(=N/O)/C(C)=N/NC(C)=O	-5.0%	u	7.08µM*	8.2%	-12.4%	-26.6%
Cn1nc([N+](=O)[O-])c(C(C#N)c2nc3ccccc3n2C)c(Cl)c1=O (stereo unspecified)	35.5µM*	8.9%	u	u	u	u
COc1nccnc1NS(=O)(=O)c1ccc(NC(=S)NC(=O)c2ccccc2)cc1	u	-3.9%	39.8µM*	-15.6%	u	-7.5%
COc1cccc(Nc2ccc(-n3ccnc3)nn2)c1	-15.1%	3.6%	9.6%	30.6%	-9.2%	4.2%
